Laboratory results: PubChem BioAssay AID1347426 (Functional Genomics Laboratory (NCATS/FGL), 2020)
About 1,400 (4.5%) of roughly 31,000 sequences were called active. The sample as a whole holds a higher share of actives than the screen did. A number with no mark means an inactive call.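 The calls were made as follows: active = median seed-adjusted z-score above 1 or below -1; inactive = the rest.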

Test: Novel Modifiers of Survival Motor Neuron (SMN) Protein: Gene Identification via Genome-wide siRNA Screen;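 also: luminescence tracks full-length SMN protein made from the SMN2 reporter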
Settings: HEK293T SMN2-luciferase reporter, siRNA knockdown, 72 h; actives lie on both sides
Outline: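 Genome-wide siRNA screen (10418 genes, 3 siRNAs each, 1 pmol per well) by reverse transfection in HEK293T cells stably carrying an SMN2-luciferase reporter; luminescence after 72 hours, normalized to negative-control siRNA, log10-transformed, MAD-scored.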

| Sequence | median seed-adjusted z-score |
| --- | --- |
| GGAACACCCGUUUAACAAATT against ASH2L | -0.464 |
| GCAUCACACUCACCAACUATT against GPR124 | 0.00658 |
| CAAUGUCCAGGGUAUCAUUTT against HAO2 | 0.039 |
| GGAUAACACUAAGUUUAGATT against SFRS1 | -1.66 (active) |
| CACCGUGUUUGACAACUAUTT against RAC2 | -0.596 |
| GAACUUUAUUGCAAAGUUUTT against CSRP3 | 0.15 |
| CCAUGUUUCUCAUUAGUGUTT against NTSR1 | -1.1 (active) |
| GGAUGAUAGAGGAAUUGUATT against SKIV2L2 | 0.642 |
| GAGCUUCAACUAACAGGAATT against NUPL2 | 0.134 |
| GGGUUUUGCUGACAGCUCATT against ZNF48 | -0.116 |
| GGCAAGUAGAUAGUACAUUTT against ZNF507 | -0.262 |
| AAAUGGAUGAGUUGCAAUUTT against PITX1 | 0 |
| GAUCCAUAGUACACGAAUATT against ADAM7 | -0.0638 |
| AGAACAUCCUGAUAGACCUTT against PIM2 | 0.00597 |
| GCUCCGAAGUGUUUACAAUTT against DQX1 | -0.297 |
| GAAUAUGAGUACCUAGAUUTT against SELPLG | 0.0378 |
| AGCUGGUUCACGACAUGAATT against TRIP6 | 1.03 (active) |
| CAAGACCGAGAGAACAAUATT against ENOX1 | 0.0694 |
| CGGUGGGAUGGGAACGAAATT against DRAP1 | 1.08 (active) |
| CUACUUCCGCAACCAGCUATT against UNC119 | 0.171 |
| CUAUUUUACCUUUACAAGATT against ALDH1A2 | 0.564 |
| CGGGUUUCAUCAAAGUGCATT against RASSF5 | 0.11 |
| CUUUUUACGUGAGCGUAUATT against NAP1L1 | 0.263 |

| Sequence | median seed-adjusted z-score |
| --- | --- |
| GCAAGACCGAAGUAAACUATT against GPX4 | -1.18 (active) |
| CCAGGCCCAUUCUACAAUATT against PEAR1 | 0.071 |
| GCAUCGUGGUGUCAAGUCATT against ZBTB12 | 0.0993 |
| GGAUGAUGUGCGUAACAGATT against HAO1 | 0.421 |
| GGAUCGGGUUUACUCAGAATT against ACTR6 | 0.189 |
| GCAUUUAGGUACCAGCUCATT against SLC39A2 | 0.0602 |
| CUGUCCGUAUGAUUACAAATT against ZFAND5 | 0.0289 |
| GCAUACGCAGGAUCCUGGATT against KRT34 | 0.124 |
| CUACAAGACAGGCAAUCUATT against IFI30 | 0.401 |
| GCUUGUUCGGCUACACGAATT against CYP8B1 | 0 |
| GCUAGACACCGGACCAAAATT against MMP28 | 0.862 |
| GCCUUAGUGUGCCUCCCAATT against APLN | 0.0181 |
| CGGUGUGAAGAUGAUCUAATT against DNAJC24 | -0.0166 |
| GCUCCAACAUGGUCUACAATT against POLE | -1.55 (active) |
| AGAAGAUUCUUGUAUUUAUTT against IL24 | -0.125 |
| GUAAUGUUCUUAAACGAAUTT against PPP2R5C | 1.14 (active) |
| AGAUGUACAUCCUCGUGCATT against ELFN2 | -0.0888 |
| GCCUCACGUUUGUCAGUAUTT against WNK3 | -0.466 |
| CCCAACAACUGGUAUCUUUTT against CD33 | -0.355 |
| UCAACCUCAUGGACUUUAATT against SLC5A5 | 1.01 (active) |
| GCAUCCUCAUCAACCGCAATT against SAPS1 | 1.16 (active) |
| GCAAAGAUAGAAGAAGAUATT against DDI2 | 1.27 (active) |
| CCACGGCACAUGGAACUAATT against SLC7A14 | 0.132 |

| Sequence | median seed-adjusted z-score |
| --- | --- |
| CCAGUUUAUUGGAAACCGATT against NOP56 | 0.307 |
| GCAGUUCACCCAUCCAGUATT against THY1 | -1.1 (active) |
| GGAACAUAGUCUUCAGGUATT against KIF20A | 0.906 |
| GGAUCAAUGUGACGGAGAATT against EMILIN2 | 0.726 |
| GCUUAAUGGUGUCCCGUAATT against PCCA | 0 |
| GCCUUUCAUCAGAUCUUCUTT against DBX1 | 0.0137 |
| GAAUGAAAUCAGAGUAUAATT against RNF125 | 0.204 |
| CAUGCGGUCUUAGAAAUGATT against HNRPUL1 | -0.047 |
| CGUCAUGAGCCUCUACGAATT against PTPN5 | 0.22 |
| UGACCGAUGUCUUCCUUAUTT against RHOQ | -0.328 |
| GACUCGUGGUUUGAAGUGATT against ZNRF1 | -0.808 |
| CCGAUUCGGUCACCAAGUATT against MYO1F | 0.103 |
| GCACGCGGCUAUACAAUCATT against SLC25A34 | -0.256 |
| CAUUCCCUGUUGUAAUCAATT against MDH1 | -0.154 |
| CGCCUCAACCUGAUCAUCATT against ENPP7 | -0.478 |
| GAACUUUGAUGACGAGUGATT against RAD23A | -1.13 (active) |
| GAACCUCAAGAAUCGAACATT against REV1 | -0.294 |
| GCUUCGGAAUUCAGACAUUTT against NFATC4 | 0 |
| GGAAUGCACCCAGAUCAAATT against TFAP2D | 0 |
| CAACAGCACCAGUUUGACATT against NAGLU | -0.526 |
| GGGACCGAGAGAUCAGAUATT against PPAP2C | -1.12 (active) |
| ACGGCAAGGUGUUCGAUGUTT against PGRMC1 | 0.124 |
| GCUAUUUCCAGCGAAUAUATT against CNOT1 | 1.2 (active) |
